Test results from PubChem BioAssay AID1347077 (National Center for Advancing Translational Sciences (NCATS), 2019).
The campaign covered roughly 44,000 compounds. Fewer than 10 were called active. A selection follows. Unmarked numbers belong to inactive results. The call rests on the fitted dose curve; in most records, active means well fitted activation curve with a large enough effect; inconclusive means small, poorly fitted or top-dose-only effect, or another doubt; inactive means no such curve, though single readings can be large or run the other way.
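Further: 0% = DMSO and full agonism = EC100 isoproterenol or metaproterenol.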

What follows are molecules tested against Beta-2 adrenergic receptor (Homo sapiens) (UniProt P07550) (assay: qHTS assay of beta-arrestin-biased ligands of beta2-adrenergic receptor: NCGC Sytravon Library Screen). Details: HTLA Tango cells, beta-arrestin recruitment, luciferase luminescence, 18 h; series mostly up to 46.1 µM; activation: at the top concentration.
Beta-2 adrenergic receptor (Homo sapiens), sequence (P07550 whole entry, looked up): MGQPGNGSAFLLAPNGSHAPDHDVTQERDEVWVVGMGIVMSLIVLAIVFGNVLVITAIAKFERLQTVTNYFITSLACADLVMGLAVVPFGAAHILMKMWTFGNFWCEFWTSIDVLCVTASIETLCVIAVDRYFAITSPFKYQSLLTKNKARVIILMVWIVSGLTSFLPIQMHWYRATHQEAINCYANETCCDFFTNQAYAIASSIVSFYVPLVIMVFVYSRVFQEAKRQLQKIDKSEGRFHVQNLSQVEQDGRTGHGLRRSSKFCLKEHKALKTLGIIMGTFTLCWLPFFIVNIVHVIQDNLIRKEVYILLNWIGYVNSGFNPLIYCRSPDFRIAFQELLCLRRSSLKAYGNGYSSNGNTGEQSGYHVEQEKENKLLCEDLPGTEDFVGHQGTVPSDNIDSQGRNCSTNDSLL
Text: The concept of biased agonism is an emerging concept of molecular pharmacology which proposes that seven transmembrane receptors (7TMRs) or G protein-coupled receptors (GPCRs), exist in multiple signaling conformations and complexes and that ligands (either agonists or antagonists) can induce signaling biased responses for distinct signal transduction cascades. […] Furthermore, accumulating evidence over the last decade has drawn attention to a novel function of beta-arrestins as signal transducers that scaffold various signaling molecules upon activation of 7TMRs. […] This beta-arrestin-biased signaling presumably leads to distinct physiological outcomes from those by G protein activation. Additionally, the active receptor conformations which prefer on this beta-arrestin signaling are likely different from those activating G protein signaling. […] The goal of this screening project will be to discover and optimize novel beta-arrestin-biased ligands for beta2-AR signaling. A luminescent cell-based assay for beta2-AR-mediated agonism, known as the Tango assay, has been validated in which ligand binding of a recombinant beta2-AR and subsequent recruitment of a recombinant beta-arrestin lead to the release of the transcriptional activator tTA, which upregulates transcription of a tTA-responsive luciferase gene. […] Compounds from the NCGC Sytravon Library collection were screened as a concentration-titration series that ranged from 46 microM to 0.6 nM. NIH Molecular Libraries Probe Production Network [MLPCN] NIH Chemical Genomics Center [NCGC] MLPCN Grant: Fast-track/HHSN271700800025C PI: Bryan Roth and Bob Lefkowitz
Tango cells were dispensed into white, solid, tissue-culture-treated 1536-well plates at 1500 cells/well in DMEM, containing 1% fetal bovine serum (FBS). Then, 23 nL of compounds or DMSO were delivered to each well using a pin tool. Plates were incubated at 37 degrees C, 5% CO2 for 18 hr. Then 2.5 uL luminescent substrate mix (in-house prepared: 150 mM Tris-Cl, pH 7.6, 3 mM MgCl2, 1% Triton X-100, 5 mM DTT, 0.5 mM CoA, 0.15 mM ATP, 0.44 mM D-luciferin, final concentrations) was added to each well. Plates were then incubated for 15 minutes at room temperature, and subsequently measured on a ViewLux plate reader for luminescent signal using a clear filter with a 10 second exposure and 2x binning. The %Activity was determined from the corrected luminescence values. […] Concentration-response curves were fitted to the signals arising from the resulting luminescence. The concentration-effect curves were then classified based on curve quality (r2), response magnitude and degree of measured activity, and compounds were subsequently categorized based on their curve class.
CCCn1c2ccccc2c2cnn(CC(=O)N(CC)c3cc(C)ccc3C)c(=O)c21 was tested, and the “activation” value was 0.931%. O=C(COc1ccc(Cl)cc1)Nc1ccccc1OCc1cc(=O)n2ccccc2n1 was tested, and the “activation” value was -0.53%. CCc1ccccc1NC(=O)CCOc1ccccc1 was tested, and the “activation” value was -1.06%. CCC(C(=O)Nc1cc(OC)ccc1OC)n1c(=O)c(C(F)(F)F)nc2ccccc21 (stereo unspecified) was tested, and the “activation” value was 0.639%. In the case of Cc1ccc(CN2COc3cc(C)c4c(oc(=O)c5ccccc54)c3C2)cc1, the “activation” value is reported as 0.158%. COc1ccc(OC)c(-c2csc(-c3c(N)c(C(=O)c4ccccc4)n4ccccc34)n2)c1 was tested, and the “activation” value was -3.81%. COc1ccc(CNC(=O)c2ccc3c(c2)nc2n3CCOC2)c(OC)c1 was tested, and the “activation” value was 1.39%. With CCOC(=O)c1scc(-c2ccc(C)cc2)c1S(=O)(=O)Nc1cc(C)ccc1C the “activation” value was -0.489%. For CCN(CCCNC(=O)c1ccc(Sc2ccc(C)cc2)c(NC(C)=O)c1)c1cccc(C)c1, the “activation” value was 0.426%. With CCOc1cccc(NC(=O)c2ccc(F)c(S(=O)(=O)N(CC)c3cccc(C)c3)c2)c1 the “activation” value was 0.916%. COc1ccc(C(=O)c2oc3ccccc3c2NC(=O)COc2cccc(C)c2)cc1 was tested, and the “activation” value was -1.04%. Cc1ccccc1OCc1ccc(-c2nc(C#N)c(N3CCCCC3)o2)o1 was tested, and the “activation” value was -3.83%. CCCCc1nn2c(=O)cc(COC(=O)c3ccc(NC(=O)c4ccccc4C)cc3)nc2s1 was tested, and the “activation” value was 0.536%. In the case of COC(=O)NNC(=O)C1CCC(C)CC1 (stereo unspecified), the “activation” value is reported as -1.45%. With CCc1nnc2c3ccccc3nc(N3CCN(c4ccc(C)cc4C)CC3)n12 the “activation” value was -0.66%. CCOc1ccc(CNC(=O)Cn2cc3c(n2)-c2c(oc(C(=O)N4CCCC4)c2C)CC3)cc1 was tested, and the “activation” value was 3.6%. In the case of CCOCCc1nn2c(=O)cc(COC(=O)CNC(=O)c3ccc(C(C)(C)C)cc3)nc2s1, the “activation” value is reported as 0.68%. In the case of CCC(=O)N1CCc2cc(Br)cc(S(=O)(=O)NCc3ccc(Cl)cc3)c21, the “activation” value is reported as -1.73%. Cc1nc2nc(NCc3cccc(Br)c3)[nH]n2c(=O)c1Cc1ccccc1 was tested, and the “activation” value was 0.0099%. In the case of COc1ccc(NC(=O)C(c2ccccc2)N2Cc3ccccc3C2=O)cc1 (stereo unspecified), the “activation” value is reported as 5.73%. With Cc1nc2sc(C)c(C)n2c(=O)c1S(=O)(=O)NCCc1ccc(Cl)cc1 the “activation” value was -0.232%. In the case of CCOc1ccc(OCC)c(NS(=O)(=O)c2ccc3[nH]c(=O)ccc3c2)c1, the “activation” value is reported as -0.327%. In the case of COc1ccc(S(=O)(=O)NCCSc2nnnn2-c2ccccc2)cc1, the “activation” value is reported as 0.743%. For Cc1ccccc1CNC(=O)CCCn1nc(C)c2sc3ccccc3c2c1=O, the “activation” value was -2.1%. In the case of COc1cccc(N2CC(NC(=O)/C=C\c3ccccc3)CC2=O)c1 (stereo unspecified), the “activation” value is reported as -3.35%. For O=C(CSc1ncc(-c2ccccc2)[nH]1)Nc1ccc(F)cc1F, the “activation” value was 0.53%. In the case of COc1ccc(Cl)cc1NC(=O)CCC(=O)c1ccc(C)cc1, the “activation” value is reported as 0.0498%. With Cc1c(NC(=O)C(C)(C)C)cccc1-c1nc2ccccc2s1 the “activation” value was -1.11%. With Cc1nn(CC(=O)O)c(=O)c2cc3cc(F)ccc3n12 the “activation” value was 0.588%. CCc1ccc(N(CC)C(=O)CCn2cnc3onc(-c4ccc(F)cc4)c3c2=O)cc1 was tested, and the “activation” value was -0.94%. With COc1ccc(CCNC(=O)c2cnc3sc(N4CCCCCC4)nn3c2=O)cc1OC the “activation” value was -0.913%. In the case of CCCn1c(=N)c(C(=O)NCc2ccccc2)cc2c(=O)n3cccc(C)c3nc21, the “activation” value is reported as -0.961%. With COc1ccc(CCNC(=O)c2cc(=O)c3c(C)cc(C)cc3o2)cc1OC the “activation” value was 0.0788%. For Cc1ccc(S(=O)(=O)N2CCc3cc(C(=O)Nc4ccc(Cl)cc4C)ccc32)cc1, the “activation” value was -1.36%. With COc1cccc(NC(=O)CSC2=Nc3ccccc3C3=NC(CC(=O)NC4CCCCC4)C(=O)N23)c1 (stereo unspecified) the “activation” value was 7.44%. For CCCCOc1ccc(CNC(=O)c2ccc3c(c2)N(C)C(=O)C2CCCCN32)cc1 (stereo unspecified), the “activation” value was 0.39%. For COc1ccccc1NC(=O)c1oc2ccccc2c1NC(=O)C(C)C, the “activation” value was 0.779%. With COc1ccc(CCNc2ncnc3onc(-c4ccc(Cl)cc4)c23)c(OC)c1 the “activation” value was 0.556%. With Cc1csc2nc(COC(=O)c3ccc(NC(=O)COc4ccccc4F)cc3)cc(=O)n12 the “activation” value was -0.993%. COc1ccc(N2CCN(C(=O)C3CCCN(C(=O)c4cc5sccc5n4C)C3)CC2)cc1 (stereo unspecified) was tested, and the “activation” value was 0.138%. In the case of O=C(COc1ccccc1F)OCc1cc(=O)n2nc(C3CCCCC3)sc2n1, the “activation” value is reported as 1.96%. For CCC1CCCCN1Cc1c(O)ccc2c(=O)c(Oc3ccccc3Cl)c(C(F)(F)F)oc12 (stereo unspecified), the “activation” value was 0.136%. For Cc1cc(=O)n(CC(=O)Nc2cccc([N+](=O)[O-])c2)c(-n2nc(C)cc2C)n1, the “activation” value was -2.64%. CCOC(=O)c1c(C)[nH]c(CCC(=O)NCCCN2CCN(c3cc(C)ccc3C)CC2)c1C was tested, and the “activation” value was -0.282%. COc1cc(Nc2nc(-c3ccc(OC)c(OC)c3)nc3ccccc23)cc(OC)c1 was tested, and the “activation” value was -2.01%. Cc1cc(C)cc(OC(C)C(=O)Nc2nc3c(s2)CCCC3)c1 (stereo unspecified) was tested, and the “activation” value was -3.8%. With COCCn1c(SCC(=O)c2cc(C)ccc2C)nc2cc(C(=O)NC3CCCC3)ccc2c1=O the “activation” value was 3.01%. With CCOc1ccccc1NC(=O)CCn1cnnn1 the “activation” value was 0.955%. For Cc1ccc(N(C)C(=O)C2CCN(S(=O)(=O)c3ccc4c(c3)CCCN4C(=O)C3CCC3)CC2)cc1, the “activation” value was 0.721%. For CC(=O)Nc1ccc(S(=O)(=O)NCC2CCC(C(=O)NCCc3ccccc3)CC2)cc1 (stereo unspecified), the “activation” value was -1.06%. For CCOc1ccccc1C(=O)NC1(C(F)(F)F)C(=O)Nc2c1c(=O)[nH]c(=O)n2-c1ccc(F)cc1 (stereo unspecified), the “activation” value was 0.333%. With CCN(CC)S(=O)(=O)c1nnc(NC(=O)COc2ccccc2Cl)s1 the “activation” value was -1.05%. For COc1ccc(-c2cccc(NS(=O)(=O)c3cc(C)c(OC)c(C)c3C)c2)nn1, the “activation” value was 0.997%. For O=C(NC1(C(F)(F)F)N=C(c2ccccc2)N(C2CCCCC2)C1=O)c1ccccc1F (stereo unspecified), the “activation” value was -2.01%. For Cc1ccc(CCNC(=O)c2ccc3c(c2)nc2n3CCC(C)C2)cc1 (stereo unspecified), the “activation” value was 0.0449%. With Cc1ccccc1NC(=O)Cn1c(=O)n(CCCCC(=O)NCc2ccccc2Cl)c(=O)c2ccccc21 the “activation” value was 0.686%.
